This is an account of results in PubChem BioAssay.

The assay in a line: calcein-AM signal in unstimulated myeloma cells – cell-based, calcein-AM fluorescence, 48 h, PK04 Diversity Set, profiling panel (AID 1166).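 Note: cells grown under basal conditions without added stimulus; test concentration not given here.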 Particulars: RPMI8226 myeloma viability, higher = more signal.
Turning to `CC(C)C[C@@H]1NC(=O)[C@H]2C[C@@H](C(=O)NCCCCCCN(C)C)[C@@H](c3ccc(O)cc3)N2C1=O`, the z-score was -1.28. The value for `CCN(CC)c1ccc(N2CC=CC34O[C@@H]5/C=C\CCC(C)OC(=O)C5[C@H]3C(=O)N(C(CO)C(C)C)[C@@H]4C2=O)cc1` (stereo not given in full) was -0.208; that for `C=CCNC(=O)[C@H]1[C@@H]2C(=O)O[C@@H](c3ccccc3)[C@@H](c3ccccc3)N2[C@@H](c2ccccc2OCCO)[C@]12C(=O)Nc1ccc(C#CC3=CCCCC3)cc12` was -4.07; that for `CCOC(=O)[C@H]1C/C=C/C[C@H](C(=O)OCC)C(=O)O[C@H]2[C@@H](OC)O[C@H](CO)[C@@H](OC(=O)Nc3cccc(F)c3)[C@@H]2OC1=O` was -4.16.

On to `CCCC[C@H]1OB(O)C[C@H]2C1=C(COc1ccccc1)C[C@H]1C(=O)N(C)C(=O)[C@H]12`, for which the z-score was -0.185. As for `OC([C@@H]1CC(c2ccccc2)=NO1)[C@H]1CC(c2ccccc2)=NO1` (stereo not given in full), the z-score is -0.132. Consider `CN(C)C(=O)[C@]1(Cc2ccccc2N=[N+]=[N-])N=C(c2ccc(OCCCO)cc2)O[C@@H]1c1ccccc1`, for which the z-score was -2.57. The value for `CCCCCN1CC=CC23O[C@@H]4/C=C\CCCOC(=O)C4[C@H]2C(=O)N(CCCO)[C@@H]3C1=O` (stereo not given in full) was 0.424. The result for `CC(C)[C@@H](CO)NC(=O)[C@H]1[C@@H](c2ccccc2)N(c2ccccc2)O[C@@H]1C` reads 0.285; that for `C=CC[C@@]1(C(=O)N(C)C)N=C(c2ccc(OCCCO)cc2)O[C@@H]1c1ccccc1N=[N+]=[N-]`, -1.51; that for `C=C(C)C1C(=C)CN([C@H](CO)c2ccccc2)C1=O` (stereo not given in full), -2.01. Turning to `O=C(O)[C@@]1(CCS(=O)(=O)c2ccccc2)COC(c2ccc(OCCCO)cc2)=N1`, the z-score is -0.658. The result for `COC(=O)[C@@]1(Cc2ccc(OC)cc2)[C@H]2c3cc(C(=O)N(C)C)n(CCN4CNCC4=O)c3C[C@H]2CN1C(=O)c1ccccc1` reads 0.177; that for `[N-]=[N+]=NCc1ccccc1[C@@H]1OC(c2ccc(OCCCO)cc2)=N[C@]1(Cc1ccccc1N=[N+]=[N-])C(=O)N1CCOCC1`, -2.62; that for `CN(C)CCCCCCNC(=O)[C@@H]1C[C@@H]2C(=O)N[C@@H](CCCCN)C(=O)N2[C@@H]1c1cccc(OCCO)c1`, 0.207. The result for `CN1C(=O)C2C=CC(C(O)C3=C[C@H]4C[C@@H](C3)C4(C)C)N(Nc3ccccc3)C2C1=O` (stereo not given in full) reads -0.724; that for `COC(=O)c1c(CC[C@@H](CO)NC(=O)N[C@H](Cn2cc(Cc3ccccc3)nn2)C(C)C)oc(C(C)=O)c1C(=O)OC`, -0.298. `CN(C)CCCNC(=O)[C@@]1(c2ccc([N+](=O)[O-])cc2)CC(=O)N(C2CCCCC2)[C@@H]1c1ccc(CO)cc1`: the z-score is -1.43.

As for `C=CCN1C(=O)[C@@]2(O[C@@H](CCO)[C@H]([Si](C)(C)c3ccc(OC)cc3)[C@H]2C)c2cc(NC(=O)c3ccc(OC)cc3)ccc21`, the z-score is -4.36. The result for `COc1ccc([C@H]2C[C@H]3C(Br)=C[C@@H]2C(=O)[C@]32CO2)cc1` reads -1.55; that for `COc1ccc(C(=O)Nc2ccc(CN3C(=O)[C@@]4(O[C@@H](CC(=O)N5CCC[C@H]5CO)[C@H]([Si](C)(C)c5ccc(OC)cc5)[C@H]4C)c4ccccc43)cc2)cc1`, -3.93; that for `COCCOC(=O)N1C(=O)[C@@]2(c3cc(C#CC4=CCCCC4)ccc31)[C@H](C(=O)Nc1nc3ccccc3s1)[C@H]1C(=O)O[C@H](c3ccccc3)[C@H](c3ccccc3)N1[C@@H]2c1ccc(OCCO)cc1`, -0.856. The value for `C=CCOC(=O)[C@H]1[C@@H]2C(=O)O[C@@H](c3ccccc3)[C@@H](c3ccccc3)N2[C@@H](c2ccc(OCCOC(=O)[C@H]3C[C@H]4C(=O)N5CCC[C@H]5C(=O)N4[C@H]3c3ccc(O)cc3)cc2)[C@]12C(=O)Nc1ccccc12` was -0.653. The value for `C=C(CCCC)/C(=C/C[C@@H](OC(C)=O)c1ccccc1OCCO)c1cnc2ccccc2c1` was -3.31. Take `Cc1ccc(C(C)CC(O)C2C=CC3C(=O)N(c4ccccc4)C(=O)C3N2Nc2ccc([N+](=O)[O-])cc2)o1` (stereo not given): the z-score is -0.259.
